# Measurements from PubChem BioAssay AID1558 (National Center for Advancing Translational Sciences (NCATS), 2009).
# Records with an inconclusive call do not appear. The source made the active and inactive calls. Calls come from the whole dose curve; as a rule, active = well fitted inhibition curve with a large enough effect; inconclusive = small, poorly fitted or top-dose-only effect; inactive = flat fitted curve, though single readings scatter.
# Molecular target: Microtubule-associated protein tau (Homo sapiens) (UniProt P10636)
# Assay: Confirmation Concentration-Response Assay for Inhibitors of Tau Fibril Formation, Thioflavin T Binding
# Details: recombinant tau K18 P301L (four-repeat tau fragment) heparin fibrillization, ThT fluorescence
# Text: NIH Molecular Libraries Probe Production Network [MLPCN] NIH Chemical Genomics Center [NCGC] MLPCN Grant: X01 MH083262-01 Assay Provider: Carlo Ballatore, University of Pennsylvania NCGC Assay Overview: The microtubule-associated protein tau is an abundant protein in the axons of neurons that stabilizes microtubules. With its ability to modulate microtubule dynamics, tau contributes directly or indirectly, to key structural and regulatory cellular functions. Particularly important is the influence tau exerts on axonal transport, which allows signaling molecules, trophic factors and other essential cellular constituents to travel along the axons. Under pathological conditions, tau becomes sequestered into insoluble aggregates called neurofibrillary tangles. […] This assay monitors tau fibrillization by Thioflavin T (ThT) fluorescence. […]
# For screening, 2 uL/well human K18 P301L (15 uM unlabeled and 0.24 uM Alexa 594-labeled tau, final concentrations) in reagent buffer (100 mM sodium acetate pH 7) was dispensed into black solid 1536-well plates (Grenier) using a solenoid-based dispenser. […] After a 1 hr ambient incubation, the plates were read by an Envision (Perkin Elmer) to monitor ThT fluorescence (450/8 nm excitation and 510/23 nm emission). […]
# Chain of Microtubule-associated protein tau (Homo sapiens) (P10636 561-689 P618L limits assumed): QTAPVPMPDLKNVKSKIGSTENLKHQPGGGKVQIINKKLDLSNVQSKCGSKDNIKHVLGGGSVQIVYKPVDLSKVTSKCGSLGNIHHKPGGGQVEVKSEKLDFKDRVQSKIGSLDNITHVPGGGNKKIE
structure (smiles),measurement,value
CC(N)[C@H](O)c1ccc(O)c(O)c1 (stereo partly specified),Potency,7.94 µM (active)
